Records with an inconclusive call do not appear. Entries that show only a call come without a potency. Calls of active or inactive are those of the source. Calls come from the whole dose curve; as a rule, active = well fitted inhibition curve with a large enough effect; inconclusive = small, poorly fitted or top-dose-only effect; inactive = flat fitted curve, though single readings scatter.
Target: Luciferin 4-monooxygenase (Photinus pyralis) (UniProt P08659)
Assay: Biochemical firefly luciferase enzyme assay for NPC (AID 624030); note: nearly all actives have a fitted effect of over 70% in size
Details: purified P. pyralis luciferase, luminescence, 5 min; series mostly up to 58.6 µM
Text: Charcot-Marie-Tooth-Association [CMTA] National Center for Advancing Translational Sciences [NCATS] Charcot-Marie-Tooth (CMT) disease was first characterized by Jean-Martin Charcot and Pierre Marie in France and, independently, by Howard Henry Tooth in England in 1886. CMT is one of the most common inherited neurological diseases, affecting approximately 1 in 2,500 Americans. […] The most prevalent type of CMT is known as CMT1A and caused by a duplication of the PMP22 gene which leads to over-expression of this protein. PMP22 is a glycosylated intrinsic membrane protein accounting for 2-5% of the myelin protein content, and its over-expression results in demyelination and subsequently axonal loss. A pair of cellular transcription-based assays was developed in the S16 rat Schwann cell lines (Hai, M., et al., 2002) stably transfected with orthogonal reporters - firefly luciferase (Fluc) and beta-lactamase (beta-Lac) - whose expression is driven by an intronic regulatory element of the PMP22 gene (Jones, E.A., et al., 2011) to recapitulate endogenous expression of PMP22. A comprehensive library of approved drugs, the NCGC Pharmaceutical Collection (Huang, R., et al., 2011), was screened in the cross-validating platform of the orthogonal reporter assays to identify drug modulators inhibitory towards PMP22 expression. A set of counter-screens was devised to address non-specific activity of the library. An ATP-dependent CellTiter-Glo assay (developed by Promega Corp) was utilized to control cell viability. In addition, biochemical Fluc enzyme assay was performed to assess direct inhibition of the Fluc enzymatic activity. References Hai, M., Muja, N., DeVries, G.H., Quarles, R.H. and Patel, P.I. Comparative analysis of Schwann cell lines as model systems for myelin gene transcription studies. J Neurosci Res, 2002. 69(4): pp 497-508 Huang, R., Southall, N., Wang, Y., Yasgar A., Shinn P., Jadhav, A. , Nguyen, D.-T. and Austin, C.P., The NCGC pharmaceutical collection: a comprehensive resource of clinically approved drugs enabling repurposing and chemical genomics. Sci Transl Med, 2011. 3(80): p. 80ps16.
Compounds were transferred to the plates in 23nl, and one microliter/well luciferase enzyme-buffer solution (10 nM P. pyralis luciferase and 50 mM Tris Acetate final concentrations) was dispensed yielding a final reaction volume of […]. Luciferase luminescence was measured by a ViewLux plate reader within 5 minutes of enzyme-buffer addition. The % activity was determined by normalizing to the average readings of PTC124 (a positive control) relative to DMSO (0% Activity). The concentration-effect curves were then classified based on curve quality (r2), response magnitude and degree of measured activity.

Luciferin 4-monooxygenase (Photinus pyralis), sequence (P08659 whole entry, looked up): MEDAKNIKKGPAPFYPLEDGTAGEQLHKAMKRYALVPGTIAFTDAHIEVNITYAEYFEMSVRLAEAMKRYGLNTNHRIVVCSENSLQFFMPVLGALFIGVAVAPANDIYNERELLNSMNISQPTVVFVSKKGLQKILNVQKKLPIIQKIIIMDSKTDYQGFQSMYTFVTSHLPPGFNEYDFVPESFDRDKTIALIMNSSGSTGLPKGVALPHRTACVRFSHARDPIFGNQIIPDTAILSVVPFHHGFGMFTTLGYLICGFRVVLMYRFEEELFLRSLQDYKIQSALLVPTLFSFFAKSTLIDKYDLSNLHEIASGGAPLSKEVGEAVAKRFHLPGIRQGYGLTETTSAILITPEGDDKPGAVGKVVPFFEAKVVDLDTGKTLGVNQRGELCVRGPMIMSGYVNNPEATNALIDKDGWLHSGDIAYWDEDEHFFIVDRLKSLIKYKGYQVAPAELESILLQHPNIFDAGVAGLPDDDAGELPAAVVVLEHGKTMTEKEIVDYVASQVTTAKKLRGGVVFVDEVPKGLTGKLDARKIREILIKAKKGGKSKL

Row | SMILES | Potency
1 | CN1C(CCl)Nc2cc(Cl)c(S(N)(=O)=O)cc2S1(=O)=O (stereo not given) | inactive
2 | CCCOC(C(=O)OC1CCN(C)CC1)(c1ccccc1)c1ccccc1 | inactive
3 | COc1cc2c(cc1OC)C(C(C(=O)N(CCc1ccc(OC)c(OC)c1OC)CCc1ccc(OC)c(OC)c1OC)c1ccccc1)=NCC2 (stereo not given) | inactive
4 | C#C[C@]1(OC(C)=O)CC[C@H]2[C@@H]3CCC4=C[C@@H](OC(C)=O)CC[C@@H]4[C@H]3CC[C@@]21C | inactive
5 | Cc1ccc(C(=O)C(C)CN2CCCCC2)cc1 (stereo not given) | inactive
6 | CC(C)(C(=O)c1cccnc1)c1cccnc1 | inactive
7 | CC(O)(P(=O)(O)O)P(=O)(O)O | inactive
8 | COC(=O)[C@@H]1CC2=CC(=O)CC[C@]2(C)[C@@]23O[C@@H]2C[C@@]2(C)[C@@H](CC[C@@]24CCC(=O)O4)[C@H]13 | inactive
9 | Cc1cc(N)c2cc(NC(=O)Nc3ccc4nc(C)cc(N)c4c3)ccc2n1 | inactive
10 | Nc1cc(Cl)c(NC2=NCCN2)c(Cl)c1 | inactive
11 | CCOC(=O)c1cccc(N)c1 | inactive
12 | CCCCCCCCCCCCCCCC[N+](C)(C)CCN(Cc1ccc(OC)cc1)c1ncccn1 | inactive
13 | O=C1[C@H]2CCCC[C@H]2C(=O)N1CCCCN1CCN(c2nsc3ccccc23)CC1 | inactive
14 | CC(C)(Oc1ccc(Cl)cc1)C(=O)O | inactive
15 | CCCCS(=O)(=O)N[C@@H](Cc1ccc(OCCCCC2CCNCC2)cc1)C(=O)O | inactive
16 | Oc1ccc(O)cc1 | inactive
17 | Cc1c(N(C)CS(=O)(=O)O)c(=O)n(-c2ccccc2)n1C | inactive
18 | Cc1cccc(C)c1NC(=O)CN1CCN(CCCC(c2ccc(F)cc2)c2ccc(F)cc2)CC1 | inactive
19 | COC(=O)C1=C(C)NC(C)=C(C(=O)O[C@@H]2CCCN(Cc3ccccc3)C2)[C@@H]1c1cccc([N+](=O)[O-])c1 | inactive
20 | CCCCCCCCCCCCCCCCCC(=O)OCC(O)CO (stereo not given) | inactive

Row | SMILES | Potency
21 | CCCCCCC[N+](CC)(CC)CCCCc1ccc(Cl)cc1 | inactive
22 | COc1c(C)c2c(c(O)c1C/C=C(\C)CCC(=O)O)C(=O)OC2 | inactive
23 | C1CCc2nnnn2CC1 | inactive
24 | CN(C)CCCOc1nn(Cc2ccccc2)c2ccccc12 | inactive
25 | CC(C)(C)CC(C)(C)c1ccc(O)c(Cc2ccc(Cl)cc2Cl)c1 | inactive
26 | Cc1c(C(N)=O)cc([N+](=O)[O-])cc1[N+](=O)[O-] | inactive
27 | CCN(CC)C(=O)/C(C#N)=C/c1cc(O)c(O)c([N+](=O)[O-])c1 | inactive
28 | CC1(C)CCC(NC(=O)[C@@H](N)CCC(=O)O)CC1 | inactive
29 | CN(C)CC/C=C1\c2ccccc2Sc2ccc(Cl)cc21 | inactive
30 | CCN1CCC[C@H]1CNC(=O)c1c(OC)ccc(Br)c1OC | inactive
31 | N[C@H](CO)C(=O)O | inactive
32 | CCCCCCCCCCCCCCNCCO | inactive
33 | C[N+]1(CCCCC[N+]2(C)CCCC2)CCCC1 | inactive
34 | O=C(O)CCCCC(=O)O | inactive
35 | Cc1c(C(C)C)c(=O)n(-c2ccccc2)n1C | inactive
36 | O=C(CCN1CCC(c2ccccc2)C1)c1ccc2c(c1)OCCO2 (stereo not given) | inactive
37 | Oc1c(I)cc(Cl)c2cccnc12 | inactive
38 | Oc1c(I)cc(I)c2cccnc12 | inactive
39 | CC[N+](CC)(CCNC(=O)C(=O)NCC[N+](CC)(CC)Cc1ccccc1Cl)Cc1ccccc1Cl | inactive
40 | COCc1c(C(C)C)nc(C(C)C)c(/C=C/[C@@H](O)C[C@@H](O)CC(=O)O)c1-c1ccc(F)cc1 | inactive

Source: PubChem BioAssay (NCATS)
